Compounds without any hit were thinned out: in the full panel of roughly 79,000, 15% have a hit. Values without a mark were called inactive. The source made the active and inactive calls. Rule as the data show it: active = growth inhibition above about 70%; inactive = the rest.
Columns and labels:
[1] = NCI Yeast Anticancer Drug Screen. Data for the rad50 strain (AID 155);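 also: 0% = growth of vehicle-only cultures of the same strain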; settings: S. cerevisiae rad50 strain growth inhibition, hits give high values
Outline: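 Vehicle-treated cultures provide the reference for the growth inhibition reported for compound-exposed, repair-deficient yeast.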

[2] = NCI Yeast Anticancer Drug Screen. Data for the mec2-1 strain (AID 157); settings: S. cerevisiae mec2-1 strain, hits give high values
Outline: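 Test agents were screened against the mec2-1 yeast strain, with defined DNA repair or cell cycle alteration. Growth was scored as inhibition against vehicle-only controls.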

[3] = NCI Yeast Anticancer Drug Screen. Data for the sgs1 mgt1 strain (AID 161);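 also: 0% = growth of cultures given vehicle only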; settings: S. cerevisiae sgs1 mgt1 strain, hits give high values
Outline: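 Genetically altered yeast, compound exposure, growth inhibition relative to vehicle.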

[4] = NCI Yeast Anticancer Drug Screen. Data for the cln2 rad14 strain (AID 165);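 also: 0% = growth equal to vehicle treated cultures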; settings: S. cerevisiae cln2 rad14 strain, hits give high values
Outline: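 Growth of compound-exposed yeast (cln2 rad14 genotype) measured and expressed as inhibition relative to vehicle.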

[5] = NCI Yeast Anticancer Drug Screen. Data for the bub3 strain (AID 167); settings: S. cerevisiae bub3 mutant strain, hits give high values
Outline: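 Mutant yeast screening strain plus compound; vehicle-treated cultures serve as the 0% inhibition reference.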

[6] = NCI Yeast Anticancer Drug Screen. Data for the mlh1 rad18 strain (AID 175); settings: S. cerevisiae mlh1 rad18 strain growth inhibition, hits give high values
Outline: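 In this whole-cell yeast screen, a strain with altered DNA damage repair is challenged with compound, and its growth is measured against matched vehicle-treated controls.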

[7] = at 5.0 µM (retest, dose inferred, filed as 0.5)
[8] = at 50.0 µM (retest, dose inferred, filed as 5.0)

| SMILES | growth inhibition [1, 7] | growth inhibition [1, 8] | growth inhibition ([1]; at 50.0 µM) | growth inhibition [2, 7] | growth inhibition [2, 8] | growth inhibition ([2]; at 50.0 µM) | growth inhibition [3, 7] | growth inhibition [3, 8] | growth inhibition ([3]; at 50.0 µM) | growth inhibition [4, 7] | growth inhibition [4, 8] | growth inhibition ([4]; at 50.0 µM) | growth inhibition [5, 7] | growth inhibition [5, 8] | growth inhibition ([5]; at 50.0 µM) | growth inhibition [6, 7] | growth inhibition [6, 8] | growth inhibition ([6]; at 50.0 µM) |
| --- | --- | --- | --- | --- | --- | --- | --- | --- | --- | --- | --- | --- | --- | --- | --- | --- | --- | --- |
| CN(C)c1ccc(C=Nc2cnc3ccccc3c2)cc1 | -10% | 10% | -54.4% | -5% | -13% | -14.3% | -4% | -1% | -3.05% | -32% | -14% | -43.7% | 2% | 5% | -3.65% | 0% | 10% | -6.35% |
| COC1=Nc2ccccc2S(=O)(=O)C=C1 | 4% | 87% (active) | 98.2% (active) | 3% | 79% (active) | 98.5% (active) | 2% | 89% (active) | 99.2% (active) | 6% | 79% (active) | 95.8% (active) | 11% | 98% (active) | 98.7% (active) | 12% | 94% (active) | 98.3% (active) |
| CN(Cc1cc(Cl)cc(Cl)c1O)Cc1c(O)ccc2ccccc12 | 31% | 100% (active) | 98.5% (active) | 14% | 100% (active) | 98.3% (active) | 10% | 99% (active) | 98.7% (active) | -34% | 99% (active) | 98.1% (active) | -11% | 100% (active) | 98.6% (active) | 12% | 99% (active) | 98.5% (active) |
| COc1ccc(-c2c3ccccc3[n+](-c3ccccc3)c3ccccc23)cc1 | 98% (active) | 99% (active) | 99.6% (active) | 99% (active) | 100% (active) | 99.5% (active) | 99% (active) | 100% (active) | 99.5% (active) | 96% (active) | 99% (active) | 99.2% (active) | 99% (active) | 99% (active) | 99.2% (active) | 99% (active) | 99% (active) | 99.3% (active) |
| O=C(Oc1ccc(/C=C/[n+]2ccccc2)c(OC(=O)c2ccccc2)c1)c1ccccc1 | -4% | 93% (active) | 49.6% | 14% | 97% (active) | 18.7% | -11% | 95% (active) | 70.2% (active) | -8% | 91% (active) | 5.7% | 1% | 83% (active) | -1.45% | 7% | 98% (active) | 48.7% |
| FC(F)(F)c1[nH]nc(-c2ccc(Cl)cc2)c1N=NN1CCOCC1 | 98% (active) | 96% (active) | 94.6% (active) | 99% (active) | 94% (active) | 95.8% (active) | 99% (active) | 94% (active) | 95.4% (active) | 99% (active) | 98% (active) | 91.2% (active) | 99% (active) | 98% (active) | 82.5% (active) | 99% (active) | 97% (active) | 93.6% (active) |
| CCOCCOC(=O)C(C)O (stereo not given) | 9% | -1% | 9.25% | -1% | -3% | 27.1% | -2% | 3% | -3.1% | 5% | 2% | 45.3% | 6% | 14% | 9.25% | 7% | -2% | -7.1% |
| O=C1CC2(CCN(CC3COc4ccccc4O3)CC2)C(=O)N1N1CCCCCC1 (stereo not given) | 51% | 66% | 77% (active) | 33% | 41% | 70.4% (active) | 62% | 66% | 82.8% (active) | 78% (active) | 83% (active) | 84% (active) | 48% | 68% | 85.5% (active) | 37% | 75% (active) | 83.8% (active) |
| O=C1c2cc([N+](=O)[O-])ccc2-c2cc([N+](=O)[O-])ccc21 | 44% | 32% | 91.2% (active) | 39% | 39% | 92.8% (active) | 73% (active) | 97% (active) | 93.3% (active) | 46% | 99% (active) | 68% | 80% (active) | 97% (active) | 91.2% (active) | 21% | 34% | 74.5% (active) |
| ClCc1ccc2ccc3ccc(CCl)nc3c2n1 | 31% | 81% (active) | 47.1% | 67% | 93% (active) | 43% | 65% | 93% (active) | 70.2% (active) | 29% | 81% (active) | 27.8% | -7% | 95% (active) | 59% | 72% (active) | 94% (active) | 62% |
| O=C(Nc1ccccc1)OC1CCCC1 | 19% | 94% (active) | 85.5% (active) | 11% | 88% (active) | 11.8% | 12% | 92% (active) | 81.2% (active) | 8% | 28% | -3.85% | 6% | 90% (active) | 50.1% | 12% | 94% (active) | 82.8% (active) |
| Fc1ccc(NC(=S)SCc2ccc(Cl)cc2)c(F)c1 | 19% | 99% (active) | 99.3% (active) | 11% | 99% (active) | 99.6% (active) | 13% | 99% (active) | 99.5% (active) | -2% | 99% (active) | 99.4% (active) | 19% | 98% (active) | 99.5% (active) | 7% | 98% (active) | 99.5% (active) |
| N#Cc1ccc(Cl)cc1[N+](=O)[O-] | 31% | 97% (active) | 90.3% (active) | 15% | 98% (active) | 92% (active) | 36% | 96% (active) | 90.8% (active) | 38% | 96% (active) | 91% (active) | 52% | 97% (active) | 90.2% (active) | 42% | 96% (active) | 90.4% (active) |
| C#CC[N+](CC)(CC)CCNC(=O)CCCCCCCCCCCCCCC | 97% (active) | 99% (active) | 99.5% (active) | 81% (active) | 99% (active) | 99.7% (active) | 98% (active) | 100% (active) | 99.6% (active) | 51% | 99% (active) | 98.8% (active) | 92% (active) | 99% (active) | 99.6% (active) | 49% | 99% (active) | 99.5% (active) |
| BrCc1ccc2ccc3ccc(CBr)nc3c2n1 | 2% | 83% (active) | 69.7% | 11% | 91% (active) | 43.5% | 11% | 95% (active) | 63.9% | -12% | 89% (active) | 24.8% | -4% | 94% (active) | 45% | 8% | 95% (active) | 64.8% |
| CCCCCCCCCCN1Cc2ccccc2C1 | 77% (active) | 99% (active) | 99% (active) | 68% | 99% (active) | 97.9% (active) | 87% (active) | 99% (active) | 99% (active) | 68% | 99% (active) | 97.5% (active) | 85% (active) | 99% (active) | 98% (active) | 68% | 99% (active) | 99.3% (active) |
| N#Cc1c(-c2ccc(Cl)cc2)c2c(n(C3OC(CO)C(O)C(O)C3O)c1=S)CCCC2 (stereo not given) | -3% | 88% (active) | 9.95% | -2% | 77% (active) | 10.5% | -1% | 96% (active) | -8.85% | 3% | 86% (active) | 31.2% | 3% | 96% (active) | 1% | -2% | 96% (active) | 14.9% |
| CN(/N=C\c1ccc(Cl)cc1)C(c1ccc(Cl)cc1)N(C)/N=C/c1ccc(Cl)cc1 (stereo not given) | -1% | 70% (active) | 29% | 2% | 84% (active) | 9.5% | -3% | 94% (active) | 80.2% (active) | 3% | 67% | 45.5% | -2% | 66% | 16.6% | -3% | 85% (active) | 30.2% |
| CC(=O)OC1=C(Br)CCc2ccccc21 | 13% | 99% (active) | 98.2% (active) | 13% | 100% (active) | 97.3% (active) | 41% | 99% (active) | 91.2% (active) | 11% | 98% (active) | 86.3% (active) | 18% | 100% (active) | 88.3% (active) | 39% | 99% (active) | 89.6% (active) |
| COc1ccc(CCN2CC(=O)N3CSCC3C2=O)cc1OC (stereo not given) | 6% | 24% | 66.7% | 5% | 16% | 7.05% | 9% | 27% | 34.8% | 4% | 27% | 25.4% | 3% | 28% | 21.8% | -1% | 14% | 37.2% |

Reference: PubChem BioAssay (NCI)
